Results on 15 molecules are retold here after PubChem BioAssay (NCI).

Some test systems named below: EKVX NSCLC; SN12C renal; UO-31 renal; TK-10 renal; CAKI-1 renal; A498 renal; MOLT-4 leukemia; CCRF-CEM leukemia; SR leukemia; ACHN renal.
Experiment in all cases: NCI-60 one-dose screen, 48 h (100 = growth as untreated, 0 = no growth, -100 = all killed)
Holding throughout (settings): 10 µM

Compounds without any hit were thinned out: in the full panel of roughly 83,000, 20% have a hit.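 Plates (96-well) were seeded with cells, treated with compound at one concentration, and incubated for 48 hours before percent growth was determined.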 Values without a mark were called inactive. The source made the active and inactive calls. The calls were made as follows: active = growth percent below 10; inactive = the rest.

As to `O=C(Nc1ccc(Cl)c(Cl)c1)Nc1c(Oc2ccc(Cl)c(Cl)c2)ccc(Cl)c1S(=O)(=O)O`, the growth with EKVX NSCLC was 38.2%; with SN12C renal, 36.4%; with UO-31 renal, 21.2%; with TK-10 renal, 25.3%; with CAKI-1 renal, 12.1%; in the assay with A498 renal, -13.3% (active). For the same molecule, the growth in the assay on MOLT-4 leukemia was 25%.

For the molecule `CC1CN(Cc2ccccc2)C(=O)NC1=O` (configuration not stated), the growth was 121% with EKVX NSCLC; 91.1% with SN12C renal; 85.7% with UO-31 renal; 104% in the assay with TK-10 renal; 116% in the assay on CAKI-1 renal; 121% with A498 renal. In addition, the growth in the assay on CCRF-CEM leukemia was 103%; in the assay with MOLT-4 leukemia, 94.2%; with SR leukemia, 101%.

For `COc1cccc(-c2cc(-c3cccc(NS(C)(=O)=O)c3)nc(N)c2C#N)c1O`, the growth in the assay with EKVX NSCLC was 32.6%; with SN12C renal it was 50.7%; with UO-31 renal, 15.3%; with TK-10 renal it was 71.3%; in the assay with CAKI-1 renal it was -11.9% (active); in the assay with CCRF-CEM leukemia, 12.3%. Besides, the growth in the assay on MOLT-4 leukemia was 35%; in the assay with SR leukemia, 24.6%.

On to `O=C(CC(NC(=O)OCc1ccccc1)C(=O)OCc1ccccc1)OCc1ccccc1` (configuration not stated), for which the growth in the assay on EKVX NSCLC was 95.7%; with SN12C renal, 102%; in the assay with UO-31 renal, 103%; with TK-10 renal, 97.6%; with CAKI-1 renal, 99.3%; with A498 renal it was 68.1%. In addition, the growth in the assay on CCRF-CEM leukemia was 47.5%; in the assay on MOLT-4 leukemia, 115%; in the assay with SR leukemia, 99.3%.

For the molecule `O=C1ON=[N+](c2ccc(Cc3ccc([N+]4=NOC(=O)C4CN4CCOCC4)cc3)cc2)C1CN1CCOCC1` (configuration not stated), the growth with EKVX NSCLC is 69.9%; in the assay on SN12C renal it was 80.3%; in the assay with UO-31 renal, 44.3%; in the assay on TK-10 renal, 74.5%; with CAKI-1 renal, 49.3%; with A498 renal, 53.7%. In addition, the growth in the assay with CCRF-CEM leukemia is 63.9%; in the assay with MOLT-4 leukemia, 68.4%; in the assay on SR leukemia, 23%.

In the case of `Nc1ncn([C@@H]2O[C@H](CO)[C@@H](O)[C@H]2O)c(=O)n1`, the growth with EKVX NSCLC was 107%; in the assay on SN12C renal, 14.8%; with UO-31 renal, 15%; in the assay on TK-10 renal, 40.5%; in the assay on CAKI-1 renal it was 22.3%; in the assay on A498 renal it was 28.5%. Besides, the growth in the assay with MOLT-4 leukemia is 33.6%; with SR leukemia, 7.12% (active).

As for `CC[C@H](C)C(=O)O[C@H]1CCC=C2C=C[C@H](C)C(CCC3C[C@@H](O)CC(=O)O3)[C@H]21` (some centres not stated), the growth in the assay on EKVX NSCLC is 65.6%; in the assay with SN12C renal, 32.4%; with UO-31 renal, 70.1%; in the assay on TK-10 renal it was 97.2%; in the assay on CAKI-1 renal it was -1.64% (active); in the assay on A498 renal it was -33.8% (active). Moreover, the growth with CCRF-CEM leukemia is 82.3%; in the assay on MOLT-4 leukemia, 91.9%; in the assay with SR leukemia, 15.5%.

For the molecule `COc1ccc(OC)c(/C=C/c2nc(SC)n(-c3ccc(Cl)cc3)n2)c1`, the growth in the assay with EKVX NSCLC was 61.4%; in the assay on SN12C renal, 80.3%; in the assay with UO-31 renal it was 39.6%; in the assay on TK-10 renal, 92.3%; in the assay with CAKI-1 renal it was 64.5%; with CCRF-CEM leukemia, 71.4%. The growth in the assay with MOLT-4 leukemia is 73%; in the assay on SR leukemia it was 41.5%.

For `CCCCCCN(CCCCCC)CC(O)c1ccc2c3c(cccc13)CC2` (configuration not stated), the growth is 71.5% in the assay on EKVX NSCLC; 61.4% in the assay with SN12C renal; 32% in the assay on UO-31 renal; 53.8% in the assay on ACHN renal; 59.6% with CAKI-1 renal; 24.5% with A498 renal. The growth was 53.3% in the assay with MOLT-4 leukemia and 21.7% in the assay on SR leukemia.

`c1ccc([I+]c2ccccc2)cc1`: the growth in the assay on SN12C renal was 96.7%; in the assay on UO-31 renal it was 45.9%; in the assay on TK-10 renal, 56.6%; in the assay on ACHN renal, 77.1%; with CAKI-1 renal, 37.3%; with A498 renal, 65%. Further, the growth with CCRF-CEM leukemia was 51.5%; with MOLT-4 leukemia it was 62.9%.

For the molecule `COc1cc2c(cc1OCCCCCCN1CCN(CC(=O)Nc3ccc(Cl)cc3C(=O)c3ccccc3Cl)CC1)N=CC1CCCN1C2=O` (configuration not stated), the growth in the assay on EKVX NSCLC is -93.2% (active); with SN12C renal it was -90.2% (active); in the assay on TK-10 renal, -98.8% (active); in the assay with ACHN renal, -100% (active); with CAKI-1 renal, -98.8% (active); in the assay with CCRF-CEM leukemia, -66.3% (active). The growth was -64% (active) in the assay on MOLT-4 leukemia and -70.2% (active) with SR leukemia.

On to `CC1CC(=O)OC(C)C1` (configuration not stated), for which the growth with SN12C renal is 109%; in the assay with UO-31 renal, 94.1%; with TK-10 renal, 104%; in the assay on ACHN renal, 110%; in the assay with CAKI-1 renal it was 93%; in the assay with A498 renal, 96.1%. In addition, the growth in the assay on CCRF-CEM leukemia is 101%.

For `COc1cc(Cl)cc(-c2nn(-c3cccc(NC(=O)Nc4ccc(Cl)c(C(F)(F)F)c4)c3)cc2-c2ccncc2)c1`, the growth in the assay on SN12C renal was 13.8%; in the assay on UO-31 renal, 11.1%; with TK-10 renal, 37.5%; with ACHN renal, 8.78% (active); in the assay with CAKI-1 renal, 9.38% (active); in the assay on A498 renal, -9.18% (active). The values for the growth in the assay with CCRF-CEM leukemia and with MOLT-4 leukemia were 1.88% (active) and -9.68% (active), respectively.

Consider `CCOC(=O)C(CSC(c1ccccc1)(c1ccccc1)c1ccccc1)NC(=O)C(CSC(c1ccccc1)(c1ccccc1)c1ccccc1)NC(c1ccccc1)(c1ccccc1)c1ccccc1` (configuration not stated), for which the growth with SN12C renal was 110%; in the assay with UO-31 renal, 94.8%; with TK-10 renal, 118%; in the assay on ACHN renal, 104%; with CAKI-1 renal, 87%; with A498 renal, 91.3%. In addition, the growth in the assay on CCRF-CEM leukemia was 100%; in the assay with MOLT-4 leukemia, 110%.

Turning to `COc1ccc(-c2nn(-c3cccc(NC(=O)Nc4cccc(C(F)(F)F)c4)c3)cc2-c2ccncc2)cc1Cl`, the growth with SN12C renal is 19.7%; in the assay with UO-31 renal it was -4.03% (active); in the assay on TK-10 renal, 11.8%; in the assay on ACHN renal it was 17.5%; in the assay with CAKI-1 renal it was 1.63% (active); in the assay on A498 renal, 0.293% (active). The growth in the assay with CCRF-CEM leukemia is 2.2% (active); with MOLT-4 leukemia, 2.54% (active).
